# Experimental data taken from article PMC7862700, “An all-to-all approach to the identification of sequence-specific readers for epigenetic DNA modifications on cytosine”.
# Assays:
# Assay in all cases: DAPPL (digital affinity profiling via proximity ligation, sequencing); 10 mM Tris-HCl pH 7.5, 50 mM NaCl, 1 mM DTT, 4% glycerol, room temperature, 30 min; GST-TFs on glutathione beads, 16-mer random dsDNA library, 0.1% formaldehyde crosslink after washing; high values mean tight binding
# FEV = target: T1, FEV (Homo sapiens, UniProt Q99581 1-238); details: protein: recombinant; tags: N-terminal GST; dsDNA, one strand shown
# T1 sequence: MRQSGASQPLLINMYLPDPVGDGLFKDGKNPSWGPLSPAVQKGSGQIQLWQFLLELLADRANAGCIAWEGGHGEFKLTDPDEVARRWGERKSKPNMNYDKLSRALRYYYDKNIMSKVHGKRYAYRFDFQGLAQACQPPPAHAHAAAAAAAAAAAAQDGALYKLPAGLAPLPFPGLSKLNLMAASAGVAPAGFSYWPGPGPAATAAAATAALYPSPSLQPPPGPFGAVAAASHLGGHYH
# Method in brief: (§1)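 Binding signal is each hexamer's read frequency for a factor divided by its frequency in the tag-only sample. The factors were GST-fused human transcription factors from yeast, captured on glutathione beads, DNA-barcoded and pooled with that sample. Pools were incubated with 200 nmole of a random double-stranded 16-mer DNA library in Tris/NaCl/DTT/glycerol buffer at room temperature for 30 min, then washed, crosslinked with 0.1% formaldehyde, proximity-ligated with BsaI/T4 ligase (1 h, 37 °C), PCR-amplified and sequenced on an Illumina NextSeq500.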
# ETV5 = ETV5 (Homo sapiens, UniProt P41161 1-510); details: protein: recombinant; tags: N-terminal GST; dsDNA, one strand shown
# ETV5, sequence (P41161 whole entry): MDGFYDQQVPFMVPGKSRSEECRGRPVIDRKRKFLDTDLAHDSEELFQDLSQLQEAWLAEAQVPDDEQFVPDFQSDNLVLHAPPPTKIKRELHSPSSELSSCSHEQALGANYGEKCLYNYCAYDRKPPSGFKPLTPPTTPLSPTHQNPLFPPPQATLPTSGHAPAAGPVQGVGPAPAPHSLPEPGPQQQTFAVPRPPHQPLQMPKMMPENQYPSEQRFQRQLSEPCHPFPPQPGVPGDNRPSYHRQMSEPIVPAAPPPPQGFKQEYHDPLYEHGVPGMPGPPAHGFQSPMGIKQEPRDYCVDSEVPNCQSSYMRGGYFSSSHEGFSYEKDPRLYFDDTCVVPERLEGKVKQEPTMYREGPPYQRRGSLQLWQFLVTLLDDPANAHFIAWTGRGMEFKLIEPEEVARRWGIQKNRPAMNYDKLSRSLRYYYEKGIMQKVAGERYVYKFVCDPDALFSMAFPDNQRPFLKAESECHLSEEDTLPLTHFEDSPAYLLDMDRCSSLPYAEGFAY
# Method in brief: as §1
# HSF1 = HSF1 (Homo sapiens, UniProt Q00613 1-529); details: protein: recombinant; tags: N-terminal GST; chain copies: 3; dsDNA, one strand shown
# HSF1, sequence (Q00613 whole entry): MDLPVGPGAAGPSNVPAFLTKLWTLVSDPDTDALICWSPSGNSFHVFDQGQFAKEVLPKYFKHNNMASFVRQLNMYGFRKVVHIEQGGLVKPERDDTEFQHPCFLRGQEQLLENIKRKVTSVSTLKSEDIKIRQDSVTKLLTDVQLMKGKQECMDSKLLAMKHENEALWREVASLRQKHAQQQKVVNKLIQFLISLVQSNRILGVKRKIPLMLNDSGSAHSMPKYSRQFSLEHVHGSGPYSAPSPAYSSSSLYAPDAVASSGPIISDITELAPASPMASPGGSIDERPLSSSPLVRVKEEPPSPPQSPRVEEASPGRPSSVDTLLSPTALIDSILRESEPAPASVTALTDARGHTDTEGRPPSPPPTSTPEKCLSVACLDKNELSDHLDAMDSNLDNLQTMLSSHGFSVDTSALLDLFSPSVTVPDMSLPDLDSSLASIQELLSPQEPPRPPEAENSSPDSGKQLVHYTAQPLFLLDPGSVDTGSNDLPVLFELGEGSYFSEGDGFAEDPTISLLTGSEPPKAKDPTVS
# Method in brief: as §1
# SPIC = target: T2, SPIC (Homo sapiens, UniProt Q8N5J4 1-248); details: protein: recombinant; tags: N-terminal GST; dsDNA, one strand shown
# T2 sequence: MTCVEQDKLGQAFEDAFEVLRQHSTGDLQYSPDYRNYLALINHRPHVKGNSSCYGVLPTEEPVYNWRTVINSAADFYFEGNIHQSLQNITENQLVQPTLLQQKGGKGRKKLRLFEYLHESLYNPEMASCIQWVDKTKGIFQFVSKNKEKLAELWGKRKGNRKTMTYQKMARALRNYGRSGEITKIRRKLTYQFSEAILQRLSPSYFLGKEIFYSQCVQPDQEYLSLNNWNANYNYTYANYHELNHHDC
# Method in brief: as §1
# ELF4 = ELF4 (Homo sapiens, UniProt Q99607 1-663); details: protein: recombinant; tags: N-terminal GST; dsDNA, one strand shown
# ELF4, sequence (Q99607 whole entry): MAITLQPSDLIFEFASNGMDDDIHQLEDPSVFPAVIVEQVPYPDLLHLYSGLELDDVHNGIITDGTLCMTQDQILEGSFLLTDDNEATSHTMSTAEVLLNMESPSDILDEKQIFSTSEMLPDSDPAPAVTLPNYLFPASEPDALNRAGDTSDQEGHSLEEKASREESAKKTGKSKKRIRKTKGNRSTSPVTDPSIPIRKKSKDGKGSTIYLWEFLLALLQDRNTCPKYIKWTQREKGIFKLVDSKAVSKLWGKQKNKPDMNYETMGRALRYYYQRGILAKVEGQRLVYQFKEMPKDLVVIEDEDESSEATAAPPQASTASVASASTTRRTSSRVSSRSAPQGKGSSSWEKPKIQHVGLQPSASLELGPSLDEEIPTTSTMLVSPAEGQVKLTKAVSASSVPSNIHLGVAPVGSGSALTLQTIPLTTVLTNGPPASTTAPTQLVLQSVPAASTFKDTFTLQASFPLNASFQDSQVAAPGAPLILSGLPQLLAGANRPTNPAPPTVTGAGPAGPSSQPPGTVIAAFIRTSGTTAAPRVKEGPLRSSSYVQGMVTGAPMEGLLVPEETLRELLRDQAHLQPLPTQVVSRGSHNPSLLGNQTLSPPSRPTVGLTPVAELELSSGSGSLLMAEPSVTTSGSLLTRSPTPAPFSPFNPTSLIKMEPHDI
# Method in brief: as §1
# ELK4 = target: T3, ELK4 (Homo sapiens, UniProt P28324-2 1-405); details: protein: recombinant; tags: N-terminal GST; dsDNA, one strand shown
# T3 sequence: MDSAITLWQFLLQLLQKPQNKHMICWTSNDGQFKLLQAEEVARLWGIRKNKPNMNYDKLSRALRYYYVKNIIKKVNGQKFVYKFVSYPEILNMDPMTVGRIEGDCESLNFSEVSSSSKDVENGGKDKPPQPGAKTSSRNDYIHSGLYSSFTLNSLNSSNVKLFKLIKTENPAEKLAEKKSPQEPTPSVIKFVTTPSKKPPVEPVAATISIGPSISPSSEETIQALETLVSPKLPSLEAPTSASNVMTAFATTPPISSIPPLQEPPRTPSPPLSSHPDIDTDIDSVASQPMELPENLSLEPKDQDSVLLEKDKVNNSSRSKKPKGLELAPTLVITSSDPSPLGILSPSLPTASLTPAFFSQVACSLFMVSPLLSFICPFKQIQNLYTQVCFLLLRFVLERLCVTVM
# Method in brief: as §1
# ETV2 = target: T4, ETV2 (Homo sapiens, UniProt O00321 1-342); details: protein: recombinant; tags: N-terminal GST; dsDNA, one strand shown
# T4 sequence: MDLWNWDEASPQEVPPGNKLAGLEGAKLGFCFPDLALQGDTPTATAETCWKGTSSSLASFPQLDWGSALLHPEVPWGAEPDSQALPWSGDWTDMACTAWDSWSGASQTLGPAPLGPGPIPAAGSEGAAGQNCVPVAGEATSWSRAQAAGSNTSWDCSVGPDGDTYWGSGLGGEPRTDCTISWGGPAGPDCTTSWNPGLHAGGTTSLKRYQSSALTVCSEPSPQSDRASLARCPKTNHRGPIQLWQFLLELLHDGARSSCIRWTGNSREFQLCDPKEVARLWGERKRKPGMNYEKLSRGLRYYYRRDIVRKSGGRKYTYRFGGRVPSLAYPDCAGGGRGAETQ
# Method in brief: as §1
# ELF3 = target: T5, ELF3 (Homo sapiens, UniProt P78545 1-371); details: protein: recombinant; tags: N-terminal GST; dsDNA, one strand shown
# T5 sequence: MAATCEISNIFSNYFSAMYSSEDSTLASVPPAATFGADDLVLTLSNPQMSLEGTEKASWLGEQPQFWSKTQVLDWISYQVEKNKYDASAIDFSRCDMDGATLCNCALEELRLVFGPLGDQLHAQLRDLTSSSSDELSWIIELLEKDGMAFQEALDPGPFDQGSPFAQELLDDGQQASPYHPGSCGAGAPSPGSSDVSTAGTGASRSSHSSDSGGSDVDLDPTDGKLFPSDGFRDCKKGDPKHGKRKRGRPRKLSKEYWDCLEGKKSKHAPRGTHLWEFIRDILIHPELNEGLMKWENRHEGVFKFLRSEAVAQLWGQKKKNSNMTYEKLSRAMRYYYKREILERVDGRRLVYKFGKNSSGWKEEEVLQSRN
# Method in brief: as §1
# CRX = CRX (Homo sapiens, UniProt O43186 1-299); details: protein: recombinant; tags: N-terminal GST; dsDNA, one strand shown
# CRX, sequence (O43186 whole entry): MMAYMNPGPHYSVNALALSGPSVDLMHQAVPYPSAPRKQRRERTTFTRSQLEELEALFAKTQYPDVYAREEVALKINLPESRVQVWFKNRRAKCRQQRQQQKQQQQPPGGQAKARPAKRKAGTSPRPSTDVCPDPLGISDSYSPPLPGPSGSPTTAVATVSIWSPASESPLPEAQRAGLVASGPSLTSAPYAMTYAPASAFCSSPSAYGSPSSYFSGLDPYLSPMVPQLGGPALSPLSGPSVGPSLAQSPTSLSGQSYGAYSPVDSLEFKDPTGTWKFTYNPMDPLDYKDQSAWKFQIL
# Method in brief: as §1
# ETV1 = ETV1 (Homo sapiens, UniProt P50549 1-477); details: protein: recombinant; tags: N-terminal GST; dsDNA, one strand shown
# ETV1, sequence (P50549 whole entry): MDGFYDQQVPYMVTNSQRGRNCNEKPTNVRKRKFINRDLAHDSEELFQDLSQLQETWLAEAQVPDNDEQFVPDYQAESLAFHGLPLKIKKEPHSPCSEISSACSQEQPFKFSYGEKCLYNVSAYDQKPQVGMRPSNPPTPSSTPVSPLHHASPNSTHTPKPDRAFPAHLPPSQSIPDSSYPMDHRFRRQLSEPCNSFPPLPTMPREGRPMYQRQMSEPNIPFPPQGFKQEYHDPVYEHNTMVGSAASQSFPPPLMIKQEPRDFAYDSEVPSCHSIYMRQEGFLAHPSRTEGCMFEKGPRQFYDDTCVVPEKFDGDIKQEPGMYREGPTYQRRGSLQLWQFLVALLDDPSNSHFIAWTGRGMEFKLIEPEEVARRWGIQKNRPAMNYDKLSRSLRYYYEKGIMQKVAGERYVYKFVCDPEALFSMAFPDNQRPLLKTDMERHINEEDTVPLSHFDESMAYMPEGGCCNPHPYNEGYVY
# Method in brief: as §1
# ERF = target: T6, ERF (Homo sapiens, UniProt P50548 1-548); details: protein: recombinant; tags: N-terminal GST; dsDNA, one strand shown
# T6 sequence: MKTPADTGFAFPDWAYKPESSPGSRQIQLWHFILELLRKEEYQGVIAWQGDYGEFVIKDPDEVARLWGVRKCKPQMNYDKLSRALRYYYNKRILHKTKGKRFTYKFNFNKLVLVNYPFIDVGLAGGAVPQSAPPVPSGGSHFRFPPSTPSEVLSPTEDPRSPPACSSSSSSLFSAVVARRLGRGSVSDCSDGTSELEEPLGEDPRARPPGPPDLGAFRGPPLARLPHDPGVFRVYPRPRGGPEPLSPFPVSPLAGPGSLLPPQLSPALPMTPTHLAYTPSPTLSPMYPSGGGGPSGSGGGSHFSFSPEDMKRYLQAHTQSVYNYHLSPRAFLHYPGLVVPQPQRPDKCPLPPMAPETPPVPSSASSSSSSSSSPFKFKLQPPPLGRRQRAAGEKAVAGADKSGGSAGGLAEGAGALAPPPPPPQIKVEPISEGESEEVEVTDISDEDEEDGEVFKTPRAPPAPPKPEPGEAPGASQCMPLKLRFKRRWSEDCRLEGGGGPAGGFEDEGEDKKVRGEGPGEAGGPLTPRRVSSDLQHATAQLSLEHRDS
# Method in brief: as §1
# ETV3L = target: T7, ETV3L (Homo sapiens, UniProt Q6ZN32 1-361); details: protein: recombinant; tags: N-terminal GST; dsDNA, one strand shown
# T7 sequence: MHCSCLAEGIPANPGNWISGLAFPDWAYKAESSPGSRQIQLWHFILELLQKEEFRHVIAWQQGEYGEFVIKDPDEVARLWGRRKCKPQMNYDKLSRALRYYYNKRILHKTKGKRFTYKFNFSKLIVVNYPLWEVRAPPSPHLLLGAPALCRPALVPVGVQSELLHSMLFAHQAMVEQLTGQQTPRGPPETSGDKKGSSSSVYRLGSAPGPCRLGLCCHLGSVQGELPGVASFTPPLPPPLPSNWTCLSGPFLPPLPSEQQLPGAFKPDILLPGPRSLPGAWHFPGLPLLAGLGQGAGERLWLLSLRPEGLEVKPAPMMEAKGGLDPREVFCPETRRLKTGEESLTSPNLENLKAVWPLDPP
# Method in brief: as §1
# ETS2 = target: T8, ETS2 (Homo sapiens, UniProt P15036 1-469); details: protein: recombinant; tags: N-terminal GST; dsDNA, one strand shown
# T8 sequence: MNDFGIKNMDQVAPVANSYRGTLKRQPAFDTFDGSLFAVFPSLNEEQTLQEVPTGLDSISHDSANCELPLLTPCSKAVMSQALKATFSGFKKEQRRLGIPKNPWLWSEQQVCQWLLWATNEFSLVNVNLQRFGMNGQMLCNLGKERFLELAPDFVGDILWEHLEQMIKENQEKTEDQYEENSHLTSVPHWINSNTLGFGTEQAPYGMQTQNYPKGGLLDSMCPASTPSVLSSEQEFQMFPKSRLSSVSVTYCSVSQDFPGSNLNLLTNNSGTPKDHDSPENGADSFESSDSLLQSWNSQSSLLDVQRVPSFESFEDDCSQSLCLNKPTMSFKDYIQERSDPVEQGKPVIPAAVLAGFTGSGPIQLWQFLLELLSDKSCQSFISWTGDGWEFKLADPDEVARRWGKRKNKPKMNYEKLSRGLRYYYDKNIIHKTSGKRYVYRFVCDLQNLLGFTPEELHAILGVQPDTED
# Method in brief: as §1
# SPDEF = target: T9, SPDEF (Homo sapiens, UniProt O95238 1-335); details: protein: recombinant; tags: N-terminal GST; dsDNA, one strand shown
# T9 sequence: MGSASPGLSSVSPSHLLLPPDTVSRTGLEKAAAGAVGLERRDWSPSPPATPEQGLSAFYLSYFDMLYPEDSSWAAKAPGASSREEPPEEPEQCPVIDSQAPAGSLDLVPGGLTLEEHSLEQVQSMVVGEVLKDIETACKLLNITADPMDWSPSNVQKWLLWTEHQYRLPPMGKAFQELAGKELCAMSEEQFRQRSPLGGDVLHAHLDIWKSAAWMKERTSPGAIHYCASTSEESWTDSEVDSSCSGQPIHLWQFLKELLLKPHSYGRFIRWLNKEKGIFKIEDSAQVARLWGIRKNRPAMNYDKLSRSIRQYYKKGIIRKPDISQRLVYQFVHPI
# Method in brief: as §1
# ETV7 = target: T10, ETV7 (Homo sapiens, UniProt Q9Y603 1-341); details: protein: recombinant; tags: N-terminal GST; dsDNA, one strand shown
# T10 sequence: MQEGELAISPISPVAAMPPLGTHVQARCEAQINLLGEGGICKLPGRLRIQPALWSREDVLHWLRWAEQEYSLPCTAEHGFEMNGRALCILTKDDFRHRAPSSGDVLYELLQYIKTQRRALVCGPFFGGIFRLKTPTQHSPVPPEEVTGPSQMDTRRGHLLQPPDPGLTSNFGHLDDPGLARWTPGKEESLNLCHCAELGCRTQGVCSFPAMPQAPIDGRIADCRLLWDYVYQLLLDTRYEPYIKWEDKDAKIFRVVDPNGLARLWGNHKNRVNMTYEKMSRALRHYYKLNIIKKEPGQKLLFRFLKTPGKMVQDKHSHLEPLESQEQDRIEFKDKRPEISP
# Method in brief: as §1
# ELF5 = target: T11, ELF5 (Homo sapiens, UniProt Q9UKW6-2 1-255); details: protein: recombinant; tags: N-terminal GST; dsDNA, one strand shown
# T11 sequence: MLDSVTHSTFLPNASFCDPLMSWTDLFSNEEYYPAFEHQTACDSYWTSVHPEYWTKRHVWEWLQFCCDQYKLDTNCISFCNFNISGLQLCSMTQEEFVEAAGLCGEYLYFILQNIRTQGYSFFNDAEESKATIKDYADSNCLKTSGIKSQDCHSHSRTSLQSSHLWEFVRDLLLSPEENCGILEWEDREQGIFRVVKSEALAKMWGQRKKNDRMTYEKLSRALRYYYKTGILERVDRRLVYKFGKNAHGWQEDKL
# Method in brief: as §1
# ETV3 = target: T12, ETV3 (Homo sapiens, UniProt P41162-2 1-143); details: protein: recombinant; tags: N-terminal GST; dsDNA, one strand shown
# T12 sequence: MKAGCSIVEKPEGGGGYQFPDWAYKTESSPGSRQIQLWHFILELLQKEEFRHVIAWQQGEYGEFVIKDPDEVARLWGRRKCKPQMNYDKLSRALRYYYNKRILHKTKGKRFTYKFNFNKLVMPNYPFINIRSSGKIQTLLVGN
# Method in brief: as §1
# ETV6 = ETV6 (Homo sapiens, UniProt P41212 1-452); details: protein: recombinant; tags: N-terminal GST; dsDNA, one strand shown
# ETV6, sequence (P41212 whole entry): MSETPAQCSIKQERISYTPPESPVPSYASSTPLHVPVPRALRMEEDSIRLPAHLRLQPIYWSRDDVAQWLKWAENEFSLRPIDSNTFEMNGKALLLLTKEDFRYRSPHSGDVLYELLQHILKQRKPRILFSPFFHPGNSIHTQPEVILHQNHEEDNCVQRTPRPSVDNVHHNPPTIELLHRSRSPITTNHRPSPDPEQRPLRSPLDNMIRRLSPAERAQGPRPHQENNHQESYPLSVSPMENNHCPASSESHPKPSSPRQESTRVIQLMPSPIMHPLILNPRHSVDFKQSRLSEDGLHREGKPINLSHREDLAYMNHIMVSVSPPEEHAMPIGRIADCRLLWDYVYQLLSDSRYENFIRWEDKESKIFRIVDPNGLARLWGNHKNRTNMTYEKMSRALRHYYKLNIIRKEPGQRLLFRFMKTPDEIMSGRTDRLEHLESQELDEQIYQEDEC
# Method in brief: as §1
sequence,measurement,setting,value
CTTACC,binding signal,FEV,"1.25 fold enrichment (6-mer frequency, TF over GST control)"
same,binding signal,ETV5,"1.21 fold enrichment (6-mer frequency, TF over GST control)"
same,binding signal,HSF1,"1.26 fold enrichment (6-mer frequency, TF over GST control)"
same,binding signal,SPIC,"1.34 fold enrichment (6-mer frequency, TF over GST control)"
same,binding signal,ELF4,"1.25 fold enrichment (6-mer frequency, TF over GST control)"
same,binding signal,ELK4,"1.27 fold enrichment (6-mer frequency, TF over GST control)"
same,binding signal,ETV2,"1.27 fold enrichment (6-mer frequency, TF over GST control)"
same,binding signal,ELF3,"1.27 fold enrichment (6-mer frequency, TF over GST control)"
same,binding signal,CRX,"1.58 fold enrichment (6-mer frequency, TF over GST control)"
same,binding signal,ETV1,"1.28 fold enrichment (6-mer frequency, TF over GST control)"
same,binding signal,ERF,"1.19 fold enrichment (6-mer frequency, TF over GST control)"
same,binding signal,ETV3L,"1.16 fold enrichment (6-mer frequency, TF over GST control)"
same,binding signal,ETS2,"1.29 fold enrichment (6-mer frequency, TF over GST control)"
same,binding signal,SPDEF,"1.39 fold enrichment (6-mer frequency, TF over GST control)"
same,binding signal,ETV7,"1.29 fold enrichment (6-mer frequency, TF over GST control)"
same,binding signal,ELF5,"1.39 fold enrichment (6-mer frequency, TF over GST control)"
same,binding signal,ETV3,"1.22 fold enrichment (6-mer frequency, TF over GST control)"
same,binding signal,ETV6,"1.19 fold enrichment (6-mer frequency, TF over GST control)"
